Results reported in PubChem BioAssay AID1159580 (chemical genetic matrix, 2015).
“And” between values parts separate entries of the source, which are not always exact repeats. Equal entries are not always repeated. In all, about 5,500 compounds went through this assay and about 2,000 (36%) were called active. Not shown: some 18% with an inconclusive outcome. Rule as the data show it: active = normalized growth mostly below about 0.91 (no sharp cut-off); inconclusive = no clear call, values can overlap the other calls; inactive = mostly above about 0.92. The list shows a part of the results.

Assay: chemical genetic growth profiling, strain panel (AID 1159580);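 also: tested at 20 µM; growth read once vehicle control cultures reached saturation at 30 °C; 1 = growth at the plate median or of vehicle wells; lower values mean less growth of the strain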
Conditions: S. cerevisiae deletion strains, growth OD

Measured: normalized growth

O=C(CCBr)N1CCN(C(=O)CCBr)CC1
inactive: locus YAL013W, strain DEP1, active compounds read low 1 | locus YAL021C, strain ccr4, active compounds read low 1.02 | locus YAL026C, strain drs2, active compounds read low 1.01 | locus YAL030W, strain snc1, active compounds read low 1.02 | locus YBL061C, strain skt5, active compounds read low 1.02 | locus YBR009C, strain hhf1, active compounds read low 1.02 | locus YBR021W, strain FUR4, active compounds read low 0.998 | locus YBR023C, strain chs3, active compounds read low 1.03 | locus YBR171W, strain sec66, active compounds read low 1.04 | locus YBR229C, strain ROT2, active compounds read low 1 | locus YBR231C, strain swc5, active compounds read low 1.02 | locus YBR279W, strain paf1, active compounds read low 1.02 | locus YCL011C, strain gbp2, active compounds read low 1.02 | locus YCL016C, strain dcc1, active compounds read low 1.02 | locus YCL029C, strain bik1, active compounds read low 1 | locus YCL061C, strain MRC1, active compounds read low 1.01 | locus YCL069W, strain vba3, active compounds read low 1.02 | locus YCR088W, strain abp1, active compounds read low 1.01 | locus YDL005C, strain med2, active compounds read low 1.02 | locus YDL035C, strain GPR1, active compounds read low 1.01 | locus YDL040C, strain nat1, active compounds read low 1.02 | locus YDL074C, strain BRE1, active compounds read low 1 | locus YDL101C, strain DUN1, active compounds read low 1.01 | locus YDL134C, strain PPH21, active compounds read low 1.01 | locus YDL185W, strain tfp1, active compounds read low 0.988 | locus YDL192W, strain arf1, active compounds read low 1.01 | locus YDR001C, strain nth1, active compounds read low 1.01 | locus YDR069C, strain doa4, active compounds read low 1.02 | locus YDR101C, strain arx1, active compounds read low 1.01 | locus YDR137W, strain rgp1, active compounds read low 1.05 | locus YDR159W, strain sac3, active compounds read low 1.01 | locus YDR162C, strain NBP2, active compounds read low 1.01 | locus YDR195W, strain ref2 1.02 | locus YDR297W, strain sur2, active compounds read low 1.02 | locus YDR318W, strain mcm21, active compounds read low 0.996 | locus YDR334W, strain swr1, active compounds read low 1.02 | locus YDR335W, strain msn5, active compounds read low 1.02 | locus YDR388W, active compounds read low 0.995 | locus YDR392W, strain spt3, active compounds read low 1.03 | locus YDR502C, strain sam2, active compounds read low 0.998 | locus YEL003W, strain gim4, active compounds read low 1.02 | locus YEL037C, strain rad23, active compounds read low 1.01 | locus YEL061C, strain CIN8 (second series), active compounds read low 1.02 | locus YEL061C, strain CIN8, active compounds read low 1 | locus YER015W, strain faa2, active compounds read low 1.02 | locus YER016W, strain bim1, active compounds read low 1.02 | locus YER110C, active compounds read low 0.993 | locus YER111C, strain swi4, active compounds read low 1.02 | locus YER155C, strain BEM2 (second series), active compounds read low 1.02 | locus YER155C, strain BEM2, active compounds read low 1.01 | locus YER167W, strain BCK2, active compounds read low 1.01 | locus YFR010W, strain ubp6, active compounds read low 1.01 | locus YGL078C, strain dbp3, active compounds read low 0.995 | locus YGL086W, strain mad1, active compounds read low 0.991 | locus YGL167C, strain pmr1, active compounds read low 1.02 | locus YGL173C, strain kem1, active compounds read low 1.02 | locus YGL227W, strain vid30, active compounds read low 1.02 | locus YGL240W, strain doc1, active compounds read low 1.02 | locus YGL248W, strain PDE1, active compounds read low 1 | locus YGL253W, strain hxk2, active compounds read low 1 | locus YGR135W, strain pre9, active compounds read low 0.99 | locus YGR229C, strain SMI1, active compounds read low 0.99 | locus YGR252W, strain gcn5, active compounds read low 0.934 | locus YHR013C, strain ard1, active compounds read low 1.04 | locus YHR027C, strain rpn1, active compounds read low 1.01 | locus YHR030C, strain SLT2, active compounds read low 1.01 and 1 | locus YHR079C, strain IRE1 (second series), active compounds read low 0.995 | locus YHR079C, strain IRE1, active compounds read low 0.997 | locus YHR094C, strain hxt1, active compounds read low 0.996 | locus YHR129C, strain ARP1, active compounds read low 1.01 | locus YHR142W, strain chs7, active compounds read low 1.02 | locus YHR200W, strain rpn10, active compounds read low 0.994 | locus YIL066C, strain RNR3, active compounds read low 1.02 | locus YIL073C, strain SPO22, active compounds read low 1.04 | locus YIL125W, strain kgd1, active compounds read low 0.987 | locus YIR030C, strain dcg1, active compounds read low 1 | locus YJL092W, strain hpr5, active compounds read low 1.01 | locus YJL095W, strain BCK1 (second series), active compounds read low 1.01 | locus YJL095W, strain BCK1, active compounds read low 1.01 and 0.998 | locus YJL115W, strain asf1, active compounds read low 1 | locus YJL129C, strain trk1, active compounds read low 1.02 | locus YJL134W, strain LCB3, active compounds read low 1.01 | locus YJL154C, strain vps35, active compounds read low 1.02 | locus YJL164C, strain tpk1, active compounds read low 1.02 | locus YJL166W, strain qcr8, active compounds read low 1.02 | locus YJL168C, strain set2, active compounds read low 0.998 | locus YJL187C, strain SWE1 (second series), active compounds read low 1.02 | locus YJL187C, strain SWE1, active compounds read low 1.02 | locus YJR043C, strain POL32, active compounds read low 1.01
